# The whole screen tested about 69,000 compounds, of which about 1,000 (1.4%) showed an effect of 50% or more. Only a selection was taken, and strong results are over-represented in it overall.
# Test system: Leishmania donovani
# Assay: Leishmania intramacrophage assay
# Format: functional, organism-based
# Set-up: scale not given: in the data most compounds retested in dose-response had high values
smiles,measurement,setting,value
CCN(CC)C(CNC(=O)c1ccnc(N(C)C)c1)c1ccsc1 (configuration not stated),Percent Effect,"30.3 µM, […]",1.995%
Cc1ccc(NC2CCN(C(=O)CCc3c(C)noc3C)CC2)nn1,Percent Effect,30 µM,23.52%
Oc1ccc(-c2c(-c3ccccc3)ncn2C[C@H]2CCCN2)cc1,Percent Effect,"30.3 µM, […]",51.83%
O=C(O)c1ccccc1-c1c(-c2ccccc2)ncn1C[C@H]1CCCN1,Percent Effect,"30.3 µM, […]",31.03%
O=C(O)c1ccccc1-c1c(-c2ccccc2)ncn1CC1CCCO1 (configuration not stated),Percent Effect,"30.3 µM, […]",-1.472%
CCc1ccc(C(COC)NC(=O)c2ccc(O)nc2)o1 (configuration not stated),Percent Effect,"30.3 µM, […]",-7.414%
CCc1ccc(C(COC)NC(=O)c2ccc(NC(C)=O)cc2)o1 (configuration not stated),Percent Effect,"30.3 µM, […]",-4.032%
CCc1ccc(C(COC)NC(=O)c2ccc(C(N)=O)cc2)o1 (configuration not stated),Percent Effect,"30.3 µM, […]",64.18%
NC(=O)CS(=O)(=O)Cc1csc(-c2ccccc2)n1,Percent Effect,"30.3 µM, […]",15.77%
Cc1nnsc1C(=O)NCCNS(=O)(=O)c1cccs1,Percent Effect,"30.3 µM, […]",-23.26%
Cc1nc(C)n(C2CCCN(C(=O)c3sccc3C)C2)n1 (configuration not stated),Percent Effect,30 µM,16.01%
CC(=O)NCCNC(=O)NCC1Cc2ccccc2O1 (configuration not stated),Percent Effect,"30.3 µM, […]",52.86%
CC(C)c1noc(CCNC(=O)NCC2Cc3ccccc3O2)n1 (configuration not stated),Percent Effect,"30.3 µM, […]",-9.19%
Cc1cc(C)c(CNC(=O)NCC2Cc3ccccc3O2)c(=O)[nH]1 (configuration not stated),Percent Effect,"30.3 µM, […]",1.622%
NS(=O)(=O)CCNC(=O)c1cc(Br)c2c(c1)OCCO2,Percent Effect,"30.3 µM, […]",-2.46%
CC(C)CC(=O)N1C[C@@H]2CCN(c3ncccn3)C[C@@H]2C1.O=C(O)C(F)(F)F,Percent Effect,"30 µM, 30.03 µM",12.14%
CC(C)(C)c1n[nH]cc1CNC1CCC(C(F)(F)F)CC1.Cl (configuration not stated),Percent Effect,"30.3 µM, […]",-4.401%
COCCNC(=O)[C@@H]1CN(c2cc(OC)ncn2)C[C@H]2OCC[C@H]21,Percent Effect,"30.3 µM, […]",7.324%
COCCNC(=O)[C@H]1CN(c2ncccn2)C[C@H]2OCC[C@@H]12,Percent Effect,"30.3 µM, […]",52.44%
COCCNC(=O)[C@@H]1CN(c2ncccn2)C[C@H]2OCC[C@H]21,Percent Effect,"30.3 µM, […]",9.036%
CCC1CCC(N(Cc2cc(=O)n(C)c(=O)n2C)C2CC2)CC1 (configuration not stated),Percent Effect,"30.3 µM, […]",27.04%
CC1(C)CN(CC(F)(F)F)CCN1CC(N)=O,Percent Effect,"30.3 µM, […]",13.64%
Cc1ccc(OCCn2cnc3oc(C)c(C(=O)O)c3c2=O)cc1,Percent Effect,"30.3 µM, […]",-9.017%
CCCc1noc(C(C)N2CCN(CCn3ccccc3=O)CC2)n1 (configuration not stated),Percent Effect,"30.3 µM, […]",52.92%
Cc1noc(C(C)N2CCN(CCn3ccccc3=O)CC2)n1 (configuration not stated),Percent Effect,"30.3 µM, […]",29.89%
CC(c1nc(C2CC2)no1)N1CCN(CCn2ccccc2=O)CC1 (configuration not stated),Percent Effect,"30.3 µM, […]",21.89%
Cc1nc2ccc(S(=O)(=O)Nc3c(C)nn(CC(=O)O)c3C)cc2s1,Percent Effect,"30.3 µM, […]",-9.195%
CCOC[C@@H]1CC[C@H]2[C@H](CCN2S(=O)(=O)c2ccc(F)cc2)O1,Percent Effect,"30.3 µM, […]",19.83%
CCCC(NC(=O)c1cc(C)n(C2CC2)c1C)c1nnn[nH]1 (configuration not stated),Percent Effect,"30 µM, 30.03 µM",2.645%
COc1ccc(Cl)cc1CNCCCn1ccnc1,Percent Effect,"30.3 µM, […]",3.119%
CCOc1ccc(Cl)cc1CNCCCn1ccnc1,Percent Effect,"30 µM, 30.03 µM",1.663%
CCOc1c(Cl)cc(Cl)cc1CNCCCn1ccnc1,Percent Effect,"30.3 µM, […]",67.73%
CCOc1c(CNCCCn2ccnc2)cc(Cl)cc1OC.Cl.Cl,Percent Effect,"30.3 µM, […]",35.73%
CCn1nnc(NCc2cc(Cl)cc(Cl)c2OC)n1,Percent Effect,"30.3 µM, […]",-5.532%
Cc1cc(F)ccc1CN1CCC(O)(CN2CCCCC2)C1 (configuration not stated),Percent Effect,"30 µM, 30.03 µM",37.89%
Cc1cc(F)ccc1CN1CCCC(O)(CN2CCCC2)C1 (configuration not stated),Percent Effect,"30.3 µM, […]",37.99%
COc1ccc(CN2CCC(O)(CN3CCCCC3)C2)c(C)c1 (configuration not stated),Percent Effect,"30.3 µM, […]",67.74%
CCOc1ccc(C(=O)CCC(=O)N(C)Cc2nc(C)c[nH]2)cc1C,Percent Effect,"30.3 µM, […]",-49.88%
CN1CCC(N(C)C[C@H]2CC[C@@H](Cc3cccc(O)c3)O2)CC1,Percent Effect,"30.3 µM, […]",81.26%
CN1CCC(N(C)C[C@H]2CC[C@@H](Cc3ccc4occc4c3)O2)CC1,Percent Effect,"30.3 µM, […]",87.95%
CCN(C)C[C@H]1CC[C@@H](Cc2ccc3c(cnn3C)c2)O1,Percent Effect,"30.3 µM, […]",-0.9976%
CN1CCC(N(C)C[C@H]2CC[C@@H](Cc3cccc(CO)c3)O2)CC1,Percent Effect,"30.3 µM, […]",11.6%
CN1CCC(N(C)C[C@H]2CC[C@@H](Cc3ccc4c(cnn4C)c3)O2)CC1,Percent Effect,"30.3 µM, […]",38.58%
COc1ccc(C[C@@H]2CC[C@H](CN(C)C3CCN(C)CC3)O2)cc1,Percent Effect,"30.3 µM, […]",8.587%
Cc1ccnn1CCC(=O)N1CCCC1c1cc2cccnc2[nH]1.Cl (configuration not stated),Percent Effect,"30.3 µM, […]",-28.4%
COCCNC(=O)N1CCCCC1CNC(=O)Nc1ccccc1 (configuration not stated),Percent Effect,"30.3 µM, […]",-22.22%
Cc1nc(CNC(=O)N(CCCO)C2CCc3ccccc32)oc1C (configuration not stated),Percent Effect,"30.3 µM, […]",21.1%
CC(C)c1cc(C(=O)N2CC[C@@H](c3ccc4c(c3)OCO4)[C@H](O)C2)[nH]n1,Percent Effect,"30.3 µM, […]",26.43%
CCOCC1CN(Cc2cnn(C)c2)Cc2nn(C)cc21.O=C(O)C(F)(F)F (configuration not stated),Percent Effect,"30 µM, 30.03 µM",-19.77%
Cc1nn(Cn2ccc(C(=O)N3CCCC(C)C3)n2)c(C)c1Cl (configuration not stated),Percent Effect,"30.3 µM, […]",24.98%
Cc1nn(Cn2ccc(C(=O)N3CCC(C)CC3)n2)c(C)c1Cl,Percent Effect,"30.3 µM, […]",52.68%
Cc1nn(Cn2ccc(C(=O)N3CCCC3)n2)c(C)c1Cl,Percent Effect,"30.3 µM, […]",14.44%
Cc1cc(C(=O)NCc2cccnc2N2CCCC(O)C2)[nH]n1 (configuration not stated),Percent Effect,"30.3 µM, […]",14.66%
CN(Cc1ccc(Br)c2cccnc12)S(C)(=O)=O,Percent Effect,"30.3 µM, […]",20.74%
O=C(NCCc1cccs1)NCC(O)c1cccc(F)c1 (configuration not stated),Percent Effect,30 µM,0.0374%
Cc1nc(Cn2c3c(ccc2=O)CC(N)CC3)cs1 (configuration not stated),Percent Effect,"30.3 µM, […]",24.76%
Cc1nc(Cn2c3c(ccc2=O)CC(NC(N)=O)CC3)cs1 (configuration not stated),Percent Effect,"30.3 µM, […]",52.43%
CCCC(=O)NC1CCc2c(ccc(=O)n2Cc2csc(C)n2)C1.O=C(O)C(F)(F)F (configuration not stated),Percent Effect,"30.3 µM, […]",38.16%
CCN1CC2(CC1=O)CN(Cc1ccncc1)CCN(C(=O)C(C)C)C2.O=C(O)C(F)(F)F.O=C(O)C(F)(F)F (configuration not stated),Percent Effect,"30.3 µM, […]",17.44%
O=C(C[C@@H]1COC[C@H]2CN(C3CCCC3)C[C@@H]12)N1CCCCO1.O=C(O)C(F)(F)F,Percent Effect,"30.3 µM, […]",0.3497%
Cc1c[nH]c(CN(C)C(C(=O)O)c2c(F)cccc2OC(C)C)n1 (configuration not stated),Percent Effect,"30.3 µM, […]",12.35%
CC(O)CN1CCC(CNCc2cccc(Cl)c2)CC1 (configuration not stated),Percent Effect,"30.3 µM, […]",14.58%
CC(O)CN1CCC(CNCc2cccc(C(N)=O)c2)CC1 (configuration not stated),Percent Effect,"30 µM, 30.03 µM",24.83%
CC(O)CN1CCC(CNCc2ccc(OC(F)(F)F)cc2)CC1 (configuration not stated),Percent Effect,30 µM,89.6%
CC(O)CN1CCC(CNCc2ccc(S(C)(=O)=O)cc2)CC1 (configuration not stated),Percent Effect,"30 µM, 30.03 µM",29.6%
CC(O)CN1CCC(CNCc2cccc(C(=O)N(C)C)c2)CC1 (configuration not stated),Percent Effect,"30.3 µM, […]",15.32%
CC(O)CN1CCC(CNCc2ccc(C#N)cc2)CC1 (configuration not stated),Percent Effect,"30.3 µM, […]",-9.359%
CC(O)CN1CCC(CNCc2ccccc2C(F)(F)F)CC1 (configuration not stated),Percent Effect,30 µM,19.95%
CC(O)CN1CCC(CNCc2cccc(OC(F)(F)F)c2)CC1 (configuration not stated),Percent Effect,30 µM,66.17%
CC(O)CN1CCC(CNCc2cccc(Br)c2)CC1 (configuration not stated),Percent Effect,"30 µM, 30.03 µM",61.22%
CC(O)CN1CCC(CNCc2cccc(C(F)(F)F)c2)CC1 (configuration not stated),Percent Effect,"30.3 µM, […]",35.92%
CC(O)CN1CCC(CNCc2cccc(OC(C)C)c2)CC1 (configuration not stated),Percent Effect,"30 µM, 30.03 µM",57.47%
CC(O)CN1CCC(CNCc2ccccc2OC(F)(F)F)CC1 (configuration not stated),Percent Effect,"30 µM, 30.03 µM",31.23%
COC(=O)c1cc(NCC(=O)NC(N)=O)cc(C(F)(F)F)c1,Percent Effect,"30.3 µM, […]",10.64%
C(=C\c1ccccc1)/CNCC1CCc2nncn2C1 (configuration not stated),Percent Effect,"30.3 µM, […]",-5.474%
O=C(Nc1ccccc1F)NC1(CO)CCOCC1,Percent Effect,"30.3 µM, […]",37.09%
Cc1nc(CN2C[C@@H]3CN(C(=O)c4ccnnc4)C[C@@H]3C2=O)cs1.O=C(O)C(F)(F)F,Percent Effect,"30 µM, 30.03 µM",13.66%
CC(C)(C)n1ncc2c1CCCC2NCc1cccc2c1OCCO2 (configuration not stated),Percent Effect,30 µM,39.91%
COc1c(CC2CC(C(=O)O)=NO2)c(Br)c2c(c1OC)OCO2 (configuration not stated),Percent Effect,"30.3 µM, […]",9.318%
Cc1noc(CNC(=O)N2CCN(c3nc(C)c(C)s3)CC2)n1,Percent Effect,"30.3 µM, […]",0.7779%
O=C(CN1CCOC(Cn2cccn2)C1)NCc1ccco1 (configuration not stated),Percent Effect,30 µM,30.39%
OC(CNC1CCOCC1)c1ccc(Cl)c(F)c1 (configuration not stated),Percent Effect,"30.3 µM, […]",9.683%
CC(=O)N1CCCCC[C@@H]2[C@@H]1[C@H](c1cccc(F)c1)CN2C(=O)C1CC1,Percent Effect,"30.3 µM, […]",16.49%
Cc1nc[nH]c1-c1nccn1CCN1CCOC1=O,Percent Effect,"30.3 µM, […]",3.243%
CC(C)COC(C)C(=O)NCCNS(C)(=O)=O (configuration not stated),Percent Effect,"30.3 µM, […]",50.97%
CCOC(C)C(=O)NCCNS(C)(=O)=O (configuration not stated),Percent Effect,"30.3 µM, […]",50.09%
CC(C)COC(C)C(=O)NCc1ccccc1 (configuration not stated),Percent Effect,30 µM,13.02%
CC(CC(=O)NCCNS(C)(=O)=O)C1CCCCC1 (configuration not stated),Percent Effect,"30.3 µM, […]",12.79%
CC(C)C(=O)NCCNC(=O)C(C)OCC(F)(F)F (configuration not stated),Percent Effect,"30.3 µM, […]",28.18%
CC(C)COC(C)C(=O)NCCNC(=O)C(C)C (configuration not stated),Percent Effect,"30.3 µM, […]",43.81%
CCOCC(O)CN1CCN(C(=O)c2ccc(C)nc2)CC1 (configuration not stated),Percent Effect,30 µM,29.83%
COc1ccc(Br)cc1CCC(=O)N1CCCC(O)C1 (configuration not stated),Percent Effect,"30.3 µM, […]",6.225%
N#Cc1cccc(OCCN2CCCC(c3noc(C4CC4)n3)C2)c1 (configuration not stated),Percent Effect,"30.3 µM, […]",32.43%
COCC1CN(S(=O)(=O)c2cccs2)Cc2ncnn2C1 (configuration not stated),Percent Effect,"30.3 µM, […]",38.74%
Cc1ccccc1C(=O)Nc1cnn(CCN2CCOCC2)c1,Percent Effect,30 µM,17.38%
CC(C)CS(=O)(=O)Nc1ccc2c(c1)OCC(C)(C)C(=O)N2C,Percent Effect,"30.3 µM, […]",-17.18%
CSc1ccc(CNC(=O)C2CC(=O)N(C(C)(C)C)C2)cc1 (configuration not stated),Percent Effect,"30.3 µM, […]",55.18%
CCN1CC(C(=O)NCc2cccc(SC)c2)CC1=O (configuration not stated),Percent Effect,"30.3 µM, […]",-29.4%
CN(C)S(=O)(=O)c1ccc(CNC(=O)C2CC(=O)N(C(C)(C)C)C2)cc1 (configuration not stated),Percent Effect,"30.3 µM, […]",21.08%
O=c1[nH]c(-c2ccc(F)c(F)c2)nc2c1CCNC2,Percent Effect,"30.3 µM, […]",51.76%
O=c1[nH]c(-c2ccc(F)cc2)nc2c1CCNC2,Percent Effect,"30.3 µM, […]",23.84%
O=c1[nH]c(-c2ccc(Cl)cc2)nc2c1CCNC2,Percent Effect,"30.3 µM, […]",20.84%

# — ChEMBL document CHEMBL3988442, “University of Dundee, Small-Polar-MMV Screening Library” (2021)
